In assay [1] the test system is Thyroperoxidase (TPO), gene 54314. The assay can be described thus: CCTE_Simmons_AUR_rTPO: CCTE's Amplex UltraRed Assay for Thyroperoxidase (TPO) Inhibition, Simmons Lab (AID 2283662).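 Note: potency for loss of signal meaning inhibition of peroxidase activity.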 The gist of the method:
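Cell-free peroxidase activity assay using rat thyroid gland microsomes with excess H2O2 (300 uM) and 25 uM Amplex UltraRed. Compounds tested from 5 nM to 87.5 uM; fluorescence measured after 30 min at 37C, analysed relative to DMSO baseline.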

Assay [2] has as its target Luciferin 4-monooxygenase (Photinus pyralis) (UniProt P08659). As to the kind of experiment: CCTE_Simmons_QuantiLum_inhib_2: CCTE's Firefly Luciferase Inhibition Assay, Simmons Lab (AID 2283767).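 For AC50: potency for inhibitors that lower luciferase luminescence relative to DMSO.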 In a few lines:
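Eight-point titrations of each chemical, 5 nM–87.5 uM final in 0.5% DMSO, were run in three biological replicates against recombinant luciferase for 30 min at 37C. Bioluminescence signal loss, read on reagent injection, gave the inhibition endpoint.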

For assay [3], the target named is human Peripheral-type Benzodiazepine Receptor (PBR), TSPO (gene 706) (UniProt P30536). As to the kind of experiment: NVS_MP_hPBR: NovaScreen (NVS) Membrane Protein Assay for human Peripheral-type Benzodiazepine Receptor (PBR) (AID 2283331).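 Note: hits reduce radioligand binding relative to DMSO baseline.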 The gist of the method:
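Cell-free binding to human colonic membrane preparations measured by filter-based scintillation counting after 1 h. Compounds first run at 25 uM in duplicate, then concentration series for actives; signal loss against DMSO baseline.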

The target of assay [4] is Nuclear receptor subfamily 1 group I member 2 (Homo sapiens) (UniProt O75469). As to the kind of experiment: NVS_NR_hPXR: NovaScreen (NVS) Nuclear Receptor Binding Assay for human Pregnane X Receptor (PXR) (AID 2283365).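 Note: a drop in FRET signal versus DMSO baseline means the compound binds.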 In a few lines: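 Read-out: TR-FRET, human PXR, 2 h post-dosing, cell-free. Loss of signal vs DMSO taken as binding activity; 25 uM primary, concentration series secondary.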
Chain of Nuclear receptor subfamily 1 group I member 2 (Homo sapiens) (O75469 whole entry, looked up): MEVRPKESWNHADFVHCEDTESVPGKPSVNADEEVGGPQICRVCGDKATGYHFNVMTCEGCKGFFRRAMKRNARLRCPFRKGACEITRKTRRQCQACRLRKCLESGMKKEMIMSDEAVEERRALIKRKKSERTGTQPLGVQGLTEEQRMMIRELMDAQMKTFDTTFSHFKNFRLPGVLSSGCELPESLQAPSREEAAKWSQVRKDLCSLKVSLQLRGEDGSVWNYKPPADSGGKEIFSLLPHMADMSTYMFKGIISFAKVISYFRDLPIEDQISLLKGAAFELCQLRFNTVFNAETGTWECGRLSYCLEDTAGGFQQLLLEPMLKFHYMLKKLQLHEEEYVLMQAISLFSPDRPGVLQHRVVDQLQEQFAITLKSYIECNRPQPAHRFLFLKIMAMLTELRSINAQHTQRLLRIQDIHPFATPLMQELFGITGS

A short description of assay [5]: CCTE_Simmons_CellTiterGLO_HEK293T: Viability Assessment in CCTE's Assays for Thyroperoxidase (TPO) Inhibition, Simmons Lab (AID 2283665).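 For AC50: cells exposed to compound for 24 h before readout; actives reduce ATP signal below DMSO vehicle meaning cytotoxicity.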 The gist of the method:
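ATP depletion measured in HEK293T cells after 24 h dosing (8 concentrations, 5 nM–87.5 uM final; DMSO 0.5%) using CellTiter-Glo luminescence; curves fit for loss of signal against DMSO baseline.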

Assay [6] has as its system Sodium/Iodide Symporter (NIS), SLC5A5 (gene 6528). The assay can be described thus: CPHEA_Stoker_NIS_Inhibition_RAIU: CPHEA's Radioactive Iodide Uptake (RAIU) Assay for Sodium/Iodide Symporter (NIS) Inhibition, Stoker and Laws Labs (AID 2283841). In a few lines: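 Iodide uptake through human NIS is measured in an engineered HEK293T line. Cells take up 125I (329pM final) for 2 hours at room temperature alongside chemicals at 0.001–100uM. Retained radioactivity is counted, and the signal is expressed against DMSO controls.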

Assay [7] can be described thus: CPHEA_Stoker_NIS_Cytotoxicity: Cytotoxicity Assessment for CPHEA's Radioactive Iodide Uptake (RAIU) Assay for Sodium/Iodide Symporter (NIS) Inhibition, Stoker and Laws Labs (AID 2283897). The gist of the method:
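ATP luminescence (Cell Titer Glo) measured viability, with loss of signal normalized to DMSO controls. Cells: hNIS-HEK293T-EPA, seeded 40 hours prior. Dosing: 0.001–100uM, 2 hours, room temperature, uptake buffer pH 7.4.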

The nature of assay [8]: CCTE_Deisenroth_AIME_384WELL_CTox_Active: Cytotoxicity Assessment (CTOX) in CCTE's 384-well Estrogen Receptor Transactivation Assay with AIME metabolic competence (metabolism positive), Deisenroth Lab (AID 2284037).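 Note: chemicals first conditioned 2 h by alginate-bound induced rat liver S9 before cells; activity means signal loss indicating cell death.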 In a few lines:
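Cytotoxicity in VM7Luc4E2 breast cells, 24 hour, measured as protease-substrate fluorescence loss, after 2-hour metabolic conditioning with induced rat hepatic S9 in alginate microspheres. Concentrations 0.002 - 200 uM, 10 points, bidirectional fitting.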

The nature of assay [9]: CEETOX_H295R_11DCORT: CeeTox H295R High-throughput Steroidogenesis Assay for 11-Deoxycortisol (11DCORT) (AID 2283432; active = hit-call score of the fitted dose curve at least 0.9, where 1 is the maximum; inactive = score below 0.9;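 for AC50: 11-deoxycortisol secreted into the medium measured by LC-MS/MS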). The settings on record: actives raise or lower the signal. The gist of the method:
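Adrenal carcinoma line H295R, run per OECD 456 with minor changes, was forskolin-stimulated (10 uM, 48 h) before a 48 h chemical exposure at 0.1% DMSO. Secreted 11-deoxycortisol was quantified by HPLC-MS/MS.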

A short description of assay [10]: CEETOX_H295R_OHPREG: CeeTox H295R High-throughput Steroidogenesis Assay for OH-Pregnenolone (OHPREG) (AID 2283434; active = hit-call score of the fitted dose curve at least 0.9, where 1 is the maximum; inactive = score below 0.9). The note with it: actives raise or lower the signal. In a few lines:
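Secreted 17alpha-hydroxypregnenolone measured by HPLC-MS/MS after liquid-liquid extraction. Human adrenal H295R cells received 48 h forskolin (10 uM) stimulation before 48 h chemical exposure at 0.1% final DMSO; MTT viability in same wells; bidirectional fit against DMSO.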

A short description of assay [11]: CEETOX_H295R_CORTIC: CeeTox H295R High-throughput Steroidogenesis Assay for Corticosterone (CORTIC) (AID 2283437; active = hit-call score of the fitted dose curve at least 0.9, where 1 is the maximum; inactive = score below 0.9). The settings on record: actives raise or lower the signal. In a few lines:
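Medium corticosterone was quantified by tandem mass spectrometry following 48 hours of chemical exposure (0.1% DMSO) in human H295R cells previously stimulated 48 hours with 10 uM forskolin. Viability checked by MTT; chemicals diluted and retested when viability fell below 70%.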

Assay [12] is described as follows: CEETOX_H295R_CORTISOL: CeeTox H295R High-throughput Steroidogenesis Assay for Cortisol (AID 2283438; active = hit-call score of the fitted dose curve at least 0.9, where 1 is the maximum; inactive = score below 0.9;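 note: cortisol secreted into medium quantified by LC-MS/MS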). The settings on record: actives raise or lower the signal. In a few lines:
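Steroidogenesis in H295R, per modified OECD 456: 48 h forskolin (10 uM), then 48 h exposure, 0.1% DMSO. Cortisol by extraction and tandem MS; viability by MTT (570/650 nm); cytotoxic chemicals diluted and re-tested.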

The nature of assay [13]: CEETOX_H295R_DOC: CeeTox H295R High-throughput Steroidogenesis Assay for DOC (AID 2283439; active = hit-call score of the fitted dose curve at least 0.9, where 1 is the maximum; inactive = score below 0.9). The settings on record: actives raise or lower the signal. In a few lines: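 H295R, fsk 10 uM ×48 h pre, cmpd ×48 h (0.1% DMSO). Media → MTBE extr. → LC-MS/MS, DOC. Bidirectional fit vs DMSO; MTT viability same wells, re-test diluted if <70%.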
The nature of assay [14]: CEETOX_H295R_PROG: CeeTox H295R High-throughput Steroidogenesis Assay for Progesterone (PROG) (AID 2283442; active = hit-call score of the fitted dose curve at least 0.9, where 1 is the maximum; inactive = score below 0.9;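 for AC50: human H295R adrenal cells primed with 10 µM forskolin before dosing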). The settings on record: actives raise or lower the signal. In a few lines:
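Measured analyte is progesterone secreted by H295R cells at 48 h of chemical treatment, following 10 uM forskolin priming. Quantitation used HPLC-MS/MS against a 7-point standard curve; cytotoxicity was checked by MTT absorbance.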

In assay [15] the target is rat Peripheral-type Benzodiazepine Receptor (PBR), Tspo (gene 24230) (UniProt P16257). The assay can be described thus: NVS_MP_rPBR: NovaScreen (NVS) Membrane Protein Assay for rat Peripheral-type Benzodiazepine Receptor (PBR) (AID 2283335). The gist of the method:
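Single-concentration duplicate screening at 25 uM preceded concentration-series retesting of actives. Binding of a specific radioligand to rat kidney membrane PBR was read by filtration radiodetection after 1 h, with plate-wise positive and negative controls.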

Assay [16] in a line: CCTE_Padilla_ZF_Score.General: CCTE's 144 Hour Post-fertilization zebrafish Assay Score for General Malformation, Padilla Lab (AID 2284411; active = hit-call score of the fitted dose curve at least 0.9, where 1 is the maximum; inactive = score below 0.9). In a few lines: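 Malformation, death and hatching were scored at 6 dpf by two blinded observers under a stereo microscope. Embryos were dosed singly from 6-8 hpf in sealed plates of 10% Hanks' at 26C and rinsed on 5 dpf; DMSO baseline.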

For assay [17], the target named is Nucleoli Translocation, AR (gene 367) (UniProt P10275). The assay can be described thus: UPITT_HCI_U2OS_AR_TIF2_Nucleoli_Antagonist: University of Pittsburgh U2OS Androgen Receptor-Transcriptional Intermediary Factor 2 (AR-TIF2) Antagonism High Content Imaging Assay for Nucleoli Translocation (AID 2283997). The gist of the method: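 Antagonism is read as loss of nucleolar AR-RFP signal relative to DHT, imaged in U2OS cells also carrying GFP-TIF2. Compounds screened at 20 uM final, 0.2% DMSO; primary actives retested in triplicate.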
Chain of Nucleoli Translocation, AR (gene 367) (P10275 whole entry, looked up): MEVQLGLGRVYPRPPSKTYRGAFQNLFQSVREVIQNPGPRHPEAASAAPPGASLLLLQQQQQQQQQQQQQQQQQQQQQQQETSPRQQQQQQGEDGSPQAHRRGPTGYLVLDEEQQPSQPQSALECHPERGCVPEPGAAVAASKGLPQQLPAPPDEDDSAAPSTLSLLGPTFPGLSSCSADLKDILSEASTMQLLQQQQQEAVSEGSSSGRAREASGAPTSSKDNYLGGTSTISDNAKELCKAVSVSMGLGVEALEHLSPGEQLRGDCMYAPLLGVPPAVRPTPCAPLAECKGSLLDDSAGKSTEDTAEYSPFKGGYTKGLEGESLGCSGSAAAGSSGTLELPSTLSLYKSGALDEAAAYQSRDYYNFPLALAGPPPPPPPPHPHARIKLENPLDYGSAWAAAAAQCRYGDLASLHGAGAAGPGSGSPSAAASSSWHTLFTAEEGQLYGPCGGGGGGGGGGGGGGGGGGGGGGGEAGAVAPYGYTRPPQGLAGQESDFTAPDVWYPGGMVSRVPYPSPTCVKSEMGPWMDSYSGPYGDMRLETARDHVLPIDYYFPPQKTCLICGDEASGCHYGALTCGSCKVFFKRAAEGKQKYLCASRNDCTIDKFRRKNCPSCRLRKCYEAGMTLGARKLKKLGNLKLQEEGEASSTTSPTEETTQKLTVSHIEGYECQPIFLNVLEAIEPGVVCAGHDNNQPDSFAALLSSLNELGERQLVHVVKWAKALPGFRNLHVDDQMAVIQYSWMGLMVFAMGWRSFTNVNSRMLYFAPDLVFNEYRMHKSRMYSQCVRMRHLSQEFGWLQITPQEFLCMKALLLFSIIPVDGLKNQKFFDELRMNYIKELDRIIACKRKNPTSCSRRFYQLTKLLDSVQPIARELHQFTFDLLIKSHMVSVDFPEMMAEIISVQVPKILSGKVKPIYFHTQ

Assay [18] addresses human Phosphodiesterase 10 (PDE10), PDE10A (gene 10846) (UniProt Q9Y233). As to the kind of experiment: NVS_ENZ_hPDE10: NovaScreen (NVS) Enzymatic Assay for human Phosphodiesterase 10 (PDE10) (AID 2283195). In a few lines:
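Fluorescence readout after mobility-shift separation of substrate and product, 1 h reaction with recombinant human enzyme. Single-concentration duplicates at 25 uM, then concentration-response up to 50 uM for chemicals reaching threshold; DMSO baseline.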

For assay [19], the target named is Ratio of Nucleoli Translocation and Cytoplasm, AR (gene 367) (UniProt P10275). The assay can be described thus: UPITT_HCI_U2OS_AR_TIF2_Nucleoli_Cytoplasm_Ratio_Agonist: University of Pittsburgh U2OS Androgen Receptor-Transcriptional Intermediary Factor 2 (AR-TIF2) Agonism High Content Imaging Assay for Ratio of Nucleoli Translocation and Cytoplasm (AID 2284000).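 Note: hits raise the red nucleolar to cytoplasm ratio above vehicle.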 The gist of the method: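 Compounds tested at 20 uM final in primary screen (0.2% DMSO) and 0.195-50 uM final in dose-response (0.5% DMSO). Imaging of human U2OS cells bearing RFP-AR and GFP-TIF2; endpoint is nucleoli/cytoplasm red signal ratio, positive direction relative to DMSO.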
Chain of Ratio of Nucleoli Translocation and Cytoplasm, AR (gene 367) (P10275 whole entry, looked up): as above

Values joined by “and” are separate entries in the source; they are usually repeats but may differ in a detail not shown here. Equal values may be shown once. Records with an inconclusive call do not appear. More than one record can exist for a structure, and the calls need not agree. Active and inactive are the calls of the source. Rule for the calls, unless noted: active = hit-call score of the fitted dose curve at least 0.9, where 1 is the maximum; inconclusive = response in the unintended direction; inactive = score below 0.9.

Chain of human Peripheral-type Benzodiazepine Receptor (PBR), TSPO (gene 706) (P30536 whole entry, looked up): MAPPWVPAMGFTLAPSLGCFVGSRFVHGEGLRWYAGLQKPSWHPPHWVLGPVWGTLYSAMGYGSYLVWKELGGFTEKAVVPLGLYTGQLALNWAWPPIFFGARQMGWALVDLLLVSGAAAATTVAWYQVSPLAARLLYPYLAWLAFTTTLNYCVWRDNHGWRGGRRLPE
Chain of Luciferin 4-monooxygenase (Photinus pyralis) (P08659 whole entry, looked up): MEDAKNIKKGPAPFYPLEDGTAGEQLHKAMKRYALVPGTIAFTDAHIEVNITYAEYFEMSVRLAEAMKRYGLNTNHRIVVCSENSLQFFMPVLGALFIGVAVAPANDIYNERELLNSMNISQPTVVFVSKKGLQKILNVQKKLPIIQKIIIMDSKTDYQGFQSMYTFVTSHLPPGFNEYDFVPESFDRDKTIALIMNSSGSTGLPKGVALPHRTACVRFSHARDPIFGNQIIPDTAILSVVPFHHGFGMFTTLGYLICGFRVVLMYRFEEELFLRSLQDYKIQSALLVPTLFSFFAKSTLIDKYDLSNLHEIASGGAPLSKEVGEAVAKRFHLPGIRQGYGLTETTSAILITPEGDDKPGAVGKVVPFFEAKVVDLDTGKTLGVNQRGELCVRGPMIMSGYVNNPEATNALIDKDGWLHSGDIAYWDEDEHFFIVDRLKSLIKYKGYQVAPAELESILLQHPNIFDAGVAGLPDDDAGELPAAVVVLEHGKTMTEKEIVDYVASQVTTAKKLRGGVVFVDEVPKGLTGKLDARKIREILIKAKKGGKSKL
Chain of rat Peripheral-type Benzodiazepine Receptor (PBR), Tspo (gene 24230) (P16257 whole entry, looked up): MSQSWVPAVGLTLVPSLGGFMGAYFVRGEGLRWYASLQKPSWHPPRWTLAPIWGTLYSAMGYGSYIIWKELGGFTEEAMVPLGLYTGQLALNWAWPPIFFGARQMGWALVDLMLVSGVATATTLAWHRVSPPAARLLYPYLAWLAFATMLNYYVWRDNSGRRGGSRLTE
Chain of human Phosphodiesterase 10 (PDE10), PDE10A (gene 10846) (Q9Y233 whole entry, looked up): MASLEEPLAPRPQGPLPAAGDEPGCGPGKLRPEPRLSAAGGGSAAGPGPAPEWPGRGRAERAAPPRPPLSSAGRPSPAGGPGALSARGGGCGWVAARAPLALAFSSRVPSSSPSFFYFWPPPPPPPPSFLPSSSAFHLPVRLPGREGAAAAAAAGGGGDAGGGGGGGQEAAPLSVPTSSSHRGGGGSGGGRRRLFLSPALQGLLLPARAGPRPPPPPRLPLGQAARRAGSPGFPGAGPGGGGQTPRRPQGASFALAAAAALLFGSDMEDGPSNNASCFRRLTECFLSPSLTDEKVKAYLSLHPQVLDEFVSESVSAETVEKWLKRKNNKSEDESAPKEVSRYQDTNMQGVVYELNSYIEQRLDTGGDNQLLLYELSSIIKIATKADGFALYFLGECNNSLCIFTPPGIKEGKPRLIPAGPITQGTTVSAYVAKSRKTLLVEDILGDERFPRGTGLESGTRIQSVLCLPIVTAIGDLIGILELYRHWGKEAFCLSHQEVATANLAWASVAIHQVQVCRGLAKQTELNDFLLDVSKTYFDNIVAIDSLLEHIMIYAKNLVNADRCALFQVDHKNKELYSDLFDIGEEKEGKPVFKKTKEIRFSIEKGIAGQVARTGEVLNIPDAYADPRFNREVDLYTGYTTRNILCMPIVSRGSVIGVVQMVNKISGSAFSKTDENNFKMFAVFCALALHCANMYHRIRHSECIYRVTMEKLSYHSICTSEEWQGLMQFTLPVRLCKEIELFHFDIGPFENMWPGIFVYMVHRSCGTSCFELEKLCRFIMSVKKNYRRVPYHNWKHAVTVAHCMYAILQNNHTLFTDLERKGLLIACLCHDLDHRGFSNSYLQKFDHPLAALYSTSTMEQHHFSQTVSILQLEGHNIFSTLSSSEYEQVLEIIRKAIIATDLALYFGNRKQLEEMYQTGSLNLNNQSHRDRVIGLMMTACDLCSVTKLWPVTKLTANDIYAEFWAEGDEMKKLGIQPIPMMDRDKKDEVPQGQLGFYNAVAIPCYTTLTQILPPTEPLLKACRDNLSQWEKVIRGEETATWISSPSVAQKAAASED

As usually defined, the AC50 is the concentration at which the activity in the assay is half-maximal. In the case of `c1ccc(P(c2ccccc2)c2ccccc2)cc1`, the AC50 in assay [1] was 40.2 µM (active). Besides, the outcome in [2] was inactive.
`CCCCCCCCCCCCCCCC[N+](C)(C)C`: the AC50 in assay [3] was 12.3 µM (active); in assay [4], 899 nM (active); in assay [1], 51.5 µM (active); in assay [5] it was 10.2 µM (active); in assay [2] it was 92.4 µM (active); in [6] it was 10.2 µM (active). The result in [7] and in assay [8] was inactive.
As for `O=C(O)CCl`, the AC50 in assay [1] is 18.1 µM (active). For the same compound, the compound was called inactive in [5] and in assay [2].
Regarding `CC(Cc1ccc(C(C)(C)C)cc1)CN1C[C@@H](C)O[C@@H](C)C1` (stereo not given in full), the AC50 in [9] is 13.8 µM (active); in assay [10], 45.4 nM (active); in [12], 39.5 µM (active); in assay [13] it was 9.92 µM (active); in [14] it was 53 nM (active). Besides, the outcome in [11], in [6] and in assay [7] was inactive.
Regarding `Cc1ccc(OP(=O)(Oc2ccc(C)cc2)Oc2ccc(C)cc2)cc1` (tested in a mixture with another compound), the AC50 in [3] was 1.12 µM (active) and 1.76 µM (active); in [15], 150 nM (active) and 5.34 µM (active); in [16], 2.6 µM (active). The call in assay [9], in [10], in assay [11], in assay [12], in assay [13] and in assay [14] was inactive. Besides, the result in [6] and in assay [7] was inactive.
Turning to `O=C1Nc2ccc(Cl)cc2C(c2ccccc2)=NC1O` (stereo not given), the result in assay [6] and in [7] was inactive.
Regarding `CC1(C)[C@H](C(=O)O[C@H](C#N)c2cccc(Oc3ccccc3)c2)[C@@H]1C=C(Br)Br`, the AC50 in assay [3] is 10.1 µM (active); in assay [15] it was 15 µM (active). The compound was classed as inactive in [3] and in assay [17].
For `O=c1c2ccccc2c(=O)c2c1cc(Cl)c1[nH]c3c([nH]c12)c(Cl)cc1c(=O)c2ccccc2c(=O)c13`, the compound was called inactive in assay [18] and in [16].
As to `Nc1ccc(-c2ccc(N)c(N)c2)cc1N`, in assay [18], the AC50 was 6.79 µM (active).
Turning to `Cc1ccc(C)c2ccccc12`, the compound was called inactive in assay [4], in [17], in assay [19] and in [8].

The values are drawn from PubChem BioAssay (EPA / NIEHS).
